About 83,000 compounds went through this panel and 20% of them were active in at least one assay; those are over-represented in the sample as a whole.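 Note: values are percent growth. 100 is the growth of untreated cells, values between 100 and 0 indicate rising inhibition; between -100 and 0 indicates cell death.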 Calls of active or inactive are those of the source.

Experimental findings from PubChem BioAssay (NCI) are described below.

The experiment relates to A549/ATCC NSCLC. Briefly: NCI-60 one-dose screen, 48 h (100 = growth as untreated, 0 = no growth, -100 = all killed). Particulars: 10 µM unless noted. As to the method: Growth inhibition of the A549/ATCC human Non-Small Cell Lung tumor cell line is measured as a screen for anti-cancer activity. Cells are grown in 96 well plates and exposed to the test compound for 48 hours. Compounds are tested at a single concentration, which is 10^-5 M for most compounds. The reported endpoint is percent growth (GI% or GIPRCNT), where numbers from 0 - 100% represent growth inhibition, and numbers from -100% - 0 represent cell death. For example, a value of 40 represents 60% growth inhibition. A value of 0 means no net growth occurred over the course of the experiment. A value of -40 indicates 40% of cells at the beginning of the experiment died by the end of the experiment. A value of -100 means all cells are dead at the end of the experiment.
NCI-60 Human Tumor Cell Lines Screen was performed using the standard one-dose NCI protocol, which is described in more detail at https://dtp.cancer.gov/discovery_development/nci-60/default.htm.
Compounds with GIPRCNT values below 10 were considered active. Activity score was based on GIPRCNT using the following formula: […]
Score is 0 for GIPRCNT values of 100 or above, 50 for GIPRCNT values of 0, and 100 for GIPRCNT values of -100.
Consider `NCCCNc1nc2ccc(Cl)cc2c2c(=O)c3cc(F)ccc3sc12`, for which the growth was 58.2% (inactive).

Take `Cc1ccc(C(CC(=O)O)c2c(C)[nH][nH]c2=O)cc1` (stereo not given): the growth was 105% (inactive).

`O=C(Nc1ccc(OS(=O)(=O)c2ccc(F)cc2)cc1)c1ccc(Cl)cc1`: the growth is 94.1% (inactive).

As for `COc1cc(OCc2cccc(-c3ccc(C(O)c4nccs4)cc3)c2C)cc(OC)c1CNCCNC(C)=O` (stereo not given), the growth is 96.3% (inactive).

In the case of `COc1cc(C(=O)/C=C/c2c(Cl)nc3sccn23)cc(OC)c1OC`, the growth is 83% (inactive).

On to `COc1ccc(NC2=C(Br)C(=O)C(C)=C(C)C2=O)cc1`, for which the growth is 99.5% (inactive).

Consider `CC(=O)c1ccc(Nc2nc(C(C)=O)c(C)s2)cc1`, for which the growth is 95.5% (inactive).

As to `COc1ccc(-c2nc3sc(-c4ccc(Cl)cc4)cn3n2)cc1`, the growth is -30.3% (active).

With `CCN(CC)CCNc1nc2ccccc2c2c(=O)c3cc(Cl)ccc3sc12`, the growth was 52.3% (inactive).

Turning to `COc1ccc(C(=O)N=Nc2c(O)n(C)c3ccccc23)cc1`, the growth was 105% (inactive).

With `NS(=O)(=O)c1ccc(N=Nc2ccc(-c3nn4cc(-c5ccccc5)nc4s3)cc2)cc1`, the growth is 96.9% (inactive).

Turning to `CC(=O)OC[C@H]1OC(Sc2sc(C(=O)c3ccc(Br)cc3)c(N)c2-c2nc3ccccc3s2)[C@H](OC(C)=O)[C@@H](OC(C)=O)[C@H]1OC(C)=O` (stereo not given in full), the growth was 92.2% (inactive).

`Cc1ccc(-c2nc(N3CCN(C(=O)c4ccc(OC(F)(F)F)cc4)CC3)c3ccccc3n2)cc1`: the growth is 71.6% (inactive).

As for `COc1nc2ccccc2cc1-c1nc2c(cnn2-c2ccccc2)c(=O)[nH]1`, the growth is 50.2% (inactive).

As for `Cc1onc2c(-c3ccccc3)n[nH]c(=O)c12`, the growth is 114% (inactive).

As for `O=C(Oc1cccc2ccccc12)Oc1cccc2ccccc12`, the growth is 107% (inactive).

As to `COc1ccc(C2C(C#N)=C(N)Oc3c2sc2c(C)cccc32)cc1` (stereo not given), the growth was 28.4% (inactive).

Consider `Cc1cc(=O)oc2cc(OC(=O)CN3CCN(C)CC3)ccc12`, for which the growth is 102% (inactive).

Take `CCCCCCn1c(-c2ccc(C(=O)O/N=C(\N)c3ccc(OC)cc3)cc2)nc(-c2ccccc2)c1-c1ccccc1`: the growth is -33.9% (active).

Consider `COc1ccc2c(c1OC)C(=O)O[C@H]2[C@H]1c2c(cc3c(c2OC)OCO3)CCN1C`, for which the growth was 101% (inactive).

Take `COc1cccc(-c2nc(-c3ccc(NC(=O)C(C)C)cc3)[nH]c2-c2ccnc(Br)c2)c1`: the growth was 38.8% (inactive).

Take `CCCCNc1nc(NN2C(=O)c3cccc4cccc(c34)C2=O)nc(-n2cnc3ccccc32)n1`: the growth was 89.4% (inactive).

Regarding `CCCCNC(=O)Oc1ccc(/C(=C(\C)c2ccc(Cl)cc2)c2ccc(OCCN3CCCCC3)cc2)cc1`, the growth is 63.8% (inactive).

As to `O=c1c2cc(F)ccc2sc2c(NCCCNCCO)nc3ccc(F)cc3c12`, the growth was 64.7% (inactive).

Take `CC(=O)CC[C@H]1C(=O)N[C@@H](C(C)C)C(=O)N[C@@H](Cc2cc(O)cc(F)c2)C(=O)N2CCC[C@H](N2)C(=O)O[C@H](/C(C)=C/C=C/C(=O)OC(C)(C)C)C/C=C/C=C/[C@H](O)[C@H](C)[C@H]1O`: the growth was 49.9% (inactive).

On to `CNc1nc2c(s1)C(c1cc(F)ccc1F)CC(=O)N2` (stereo not given), for which the growth is 87% (inactive).

As to `C=CCc1cc(C)ccc1NC(C(=O)NCC(=O)OC)c1ccccc1` (stereo not given), the growth was 93% (inactive).

In the case of `Cc1ccc(/C=C2\Oc3ccc(O)c(O)c3C2=O)cc1`, the growth is 73.1% (inactive).

Regarding `c1ccc2cc(C[n+]3ccn(CCCCCCn4cc[n+](Cc5ccc6ccccc6c5)c4)c3)ccc2c1`, the growth was 38.6% (inactive).

Consider `COc1ccc(C(=O)/C=C/c2sc(Cl)nc2Cl)cc1`, for which the growth was 78.1% (inactive).

With `O=S(=O)(Nc1ccc(-c2nc(-c3cccc(OCCN4CCOCC4)c3)c(-c3ccnc(Br)c3)[nH]2)cc1)c1ccccc1`, the growth is 30.4% (inactive).

`Cc1nn(-c2ccccc2)c(-n2ccnc2)c1/C=N/Nc1nc(-c2ccc(Cl)c(Cl)c2)cs1`: the growth is -8.24% (active).

For `Brc1c[n+](Cc2ccc3ccccc3c2)cn1Cc1ccc2ccccc2c1`, the growth was 70% (inactive).

As to `COc1ccc(-c2[nH]ncc2-c2cc3c(c(OC)c2)OCC(=O)N3)cc1`, the growth was 35.2% (inactive).

In the case of `O=C(CCN1C(=O)/C(=C/c2ccc(O)cc2)SC1=S)Nc1ccccc1`, the growth is 93.3% (inactive).

`O=C(N/N=C/[C@@H](O)[C@H](O)[C@H](O)CO)c1ccc(NC(=O)c2cccnc2)cc1`: the growth is 101% (inactive).

For the compound `Cc1cccc(NCc2cn(-c3ccc(C(=O)O)cc3)nc2-c2ccc(C(=O)O)cc2)n1`, the growth was 104% (inactive).

For `Cn1cc(C(=O)c2nc(-c3cn(C)c4ccc(F)cc34)no2)c2cc(F)ccc21`, the growth was 87.5% (inactive).

Consider `Cc1cc(=O)oc2cc(OC(=O)N3CCN(C)CC3)ccc12`, for which the growth is 103% (inactive).

Turning to `COc1cc(/C=N/NC(=O)c2ccc(C)nc2)cc(OC)c1OC`, the growth is 90.9% (inactive).
